# Measured values published in PubChem BioAssay (EPA / NIEHS).
# Values joined by “and” are separate entries in the source; they are usually repeats but may differ in a detail not shown here. Equal values may be shown once. Where a structure was tested more than once in an assay, its records may differ in their call. Active and inactive are the calls of the source. How the source made its calls: active means hit-call score of the fitted dose curve at least 0.9, where 1 is the maximum; inactive means score below 0.9.
# Read-out: Thrombomodulin, THBD (gene 7056)
# Test: BSK_LPS_Thrombomodulin: BioMAP Diversity Plus: LPS Assay for Thrombomodulin Biomarker Activity (AID 2284296)
# Conditions: primary human HUVEC with PBMC
# Protocol: BSK_LPS is a cell-based, multiplexed-readout assay that uses umbilical vein endothelium and peripheral blood mononuclear cells, a human vascular primary cell co-culture, with measurements taken at 24 hours after chemical dosing in a 96-well plate.BSK_LPS_Thrombomodulin is an assay component measured in the BSK_LPS assay. It measures Thrombomodulin antibody related to regulation of gene expression using ELISA technology.Data from the assay component BSK_LPS_Thrombodulin was analyzed at the endpoint, BSK_LPS_Thrombomodulin, in the positive analysis fitting direction relative to DMSO as the negative control and baseline of activity. Using a type of binding reporter, gain or loss-of-signal activity can be used to understand protein changes. To generalize the intended target to other relatable targets, this assay endpoint is annotated to the 'gpcr' intended target family, where the subfamily is 'rhodopsin-like receptor'.
# The levels of cell surface (or secreted, indicated by the prefix "s") biomarker endpoints were measured by ELISA. Overt cytotoxicity to cells in confluent adherent cultures (all systems other than the BT system) was assessed by measuring total protein levels using sulforhodamine B (SRB) staining in parallel cultures at the time of biomarker measurements, indicated as SRB endpoints. For proliferation assays for adherent cell types, individual cell types are cultured at sub-confluence and relative cell numbers quantified by SRB staining at time points optimized for each system (48 h: 3C and CASM3C systems; 72 h: BT and HDF3CGF systems; 96 h: SAg system). SRB was performed by staining cells with 0.1% SRB after fixation with 10% TCA and reading wells at 560 nm.Viability and proliferation of PBMC (T cells) was quantified by Alamar Blue reduction for the SAg and BT systems. For PBMC viability (referred to as PBMC Cytotoxicity within the assay endpoint names), cells were plated (75,000/well in a 96-well plate) and then chemical samples added for 1 h before addition of activators, SEB and TSST-1 (20 ng/mL final concentration each). Cells were incubated for 90 h. Then, Alamar Blue (20 uL/well) (Invitrogen, Cat DAL1100) was added for 6 h, and the plates were read with a fluorescence microplate reader at 546/580 nm (excitation/emission). For PBMC proliferation, cells were plated and activated as above but incubated for only 16 h prior to addition of Alamar Blue. Plates were read after 6 h.
SMILES,outcome,AC50
O=C(O)C=CC(F)(C(F)(F)F)C(F)(F)F,inactive,
OCC(F)(F)OC(F)(F)C(F)(F)OC(F)(F)C(F)(F)OC(F)(F)CO,inactive,4.54 µM (active)
COP(=O)(CCC(=O)NCO)OC,inactive,
O=C(O)C(F)(F)OC(F)(F)C(F)(F)OC(F)(F)F,inactive,
NC(=O)C(F)(F)C(F)(F)F,inactive,
OCC(F)(F)OC(F)(F)C(F)(F)OC(F)(F)C(F)(F)OC(F)(F)F,inactive,
OCC(F)(F)OC(F)(F)C(F)(F)OC(F)(F)CO,inactive,
C=CC(=O)OCC(F)(F)C(F)F,,30 µM (active) and 39 µM (active)
O=C(O)C(F)(OC(F)(F)C(F)(F)C(F)(F)F)C(F)(F)F (stereo unspecified),inactive,
COC(=O)C(F)(F)C(F)(F)OC(F)(C(F)(F)F)C(F)(F)OC(F)=C(F)F (stereo unspecified),inactive,
O=S(=O)(F)C(F)(F)C(F)(F)C(F)(F)C(F)(F)C(F)(F)C(F)(F)C(F)(F)C(F)(F)F,inactive,
FC(F)(F)C(F)(C(F)(F)F)C(F)(F)C(F)(F)CC1CO1 (stereo unspecified),inactive,
O=C(O)C(F)(F)OC(F)(F)C(F)(F)OC(F)(F)C(=O)O,inactive,
O=C(O)C(F)(F)C(F)(F)C(=O)O,inactive,
CC(O)C(F)(F)C(F)(F)F (stereo unspecified),inactive,
